PubChem BioAssay AID686928 (Broad Institute, 2013)
Results with a measured potency or affinity are listed apart. Active and inactive are the calls of the source. No rule for the calls is given here.

experiment: HeLa cell cytotoxicity, dose response, cytotoxicity control, 24 h, plate reader, dry powder (AID 686928); conditions: series mostly up to 80 µM

SMILES | outcome
O=C(Nc1nnc(-c2ccc3c(c2)OCCO3)o1)C1CCCC1 | inactive
O=C(Cc1ccc(-c2ccccc2)cc1)NC1CCC1 | inactive
Cn1nc(NC(=O)c2ccco2)c2ccccc21 | inactive
COc1ccc2cc3c(NC(=O)c4ccco4)nn(C)c3nc2c1 | inactive
Cn1nc(NC(=O)c2ccco2)c2cccnc21 | inactive
c1ccc(CNc2nnc(-c3ccc4c(c3)OCCO4)o2)cc1 | inactive
CCn1nnnc1/N=C/c1ccc(N2CCCCC2)cc1 | inactive
Cn1cnc(=O)c2ccccc21 | inactive
O=S(=O)(Nc1nnc(-c2ccc3c(c2)OCCO3)o1)c1ccc(Cl)cc1 | inactive
CC(C)(C)OC(=O)N1CCC(C(=O)Nc2nnc(-c3ccc4c(c3)OCCO4)o2)CC1 | inactive
CCC(C)(C)C(=O)Nc1nnc(-c2ccc3c(c2)OCCO3)o1 | inactive
O=C(Cc1ccc(-c2ccccc2)cc1)NC1CNC1 | inactive
O=c1ncn(-c2ccccc2)c2ccccc12 | inactive
O=c1ncn(-c2ccc(F)c(Cl)c2)c2ccccc12 | inactive
Cc1ccc2cc3c(NC(=O)Cc4ccco4)nn(C)c3nc2c1 | inactive
O=C(CSc1nc2c(c(=O)[nH]1)CCCC2)NC1CCCCC1 | inactive
